Experimental data from the supplement of paper PMC9694430.

Columns and labels:
Assay in all cases: thermal shift delta Tm vs DMSO control; higher = stronger stabilization (binding)
Settings in all cases: 12.5 µM; protein concentration 2 µM
LOC_OS01G01410-cb001 = test system: LOC_OS01G01410-cb001
In short: (§1)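 Purified, E. coli-expressed rice kinase domain constructs were tested by differential scanning fluorimetry in 96-well plates: 19.5 μl of 2 μM kinase in 100 mM potassium phosphate pH 7.5, 150 mM NaCl, 10% glycerol, 5 × SYPRO Orange, plus compound in DMSO. Fluorescence was read from 25°C to 95°C at 0.05°C/s. Melting temperatures came from Boltzmann fits, and the shift is the triplicate mean relative to protein with DMSO alone.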

LOC_OS01G02750-cb003 = test system: LOC_OS01G02750-cb003
In short: as §1

LOC_OS01G10900-cb004 = test system: LOC_OS01G10900-cb004
In short: as §1

LOC_OS01G13800-cb001 = test system: LOC_OS01G13800-cb001
In short: as §1

LOC_OS01G14860-cb001 = test system: LOC_OS01G14860-cb001
In short: as §1

LOC_OS01G21960-cb002 = test system: LOC_OS01G21960-cb002
In short: as §1

LOC_OS01G48390-cb002 = test system: LOC_OS01G48390-cb002
In short: as §1

LOC_OS01G51400-cb002 = test system: LOC_OS01G51400-cb002
In short: as §1

LOC_OS01G52050-cb004 = test system: T1, LOC_OS01G52050-cb004
T1 sequence (whole entry): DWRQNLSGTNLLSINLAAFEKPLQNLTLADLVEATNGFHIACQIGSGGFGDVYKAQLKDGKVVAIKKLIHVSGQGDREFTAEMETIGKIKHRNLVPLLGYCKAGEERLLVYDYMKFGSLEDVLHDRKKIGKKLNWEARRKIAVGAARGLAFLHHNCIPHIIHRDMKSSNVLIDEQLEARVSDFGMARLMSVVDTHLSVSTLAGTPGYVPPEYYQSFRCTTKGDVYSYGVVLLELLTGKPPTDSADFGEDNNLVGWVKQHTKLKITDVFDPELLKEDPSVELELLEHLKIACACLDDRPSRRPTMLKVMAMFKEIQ
In short: as §1

LOC_OS01G39600-cb002 = test system: LOC_OS01G39600-cb002
In short: as §1

Structure (SMILES): O=C(Nc1ccc(-c2ccnc(Nc3ccc(N4CCOCC4)cc3)n2)cc1)C1CCCN1 (stereo not given)
- thermal shift delta Tm (LOC_OS01G01410-cb001): -0.35 °C
- thermal shift delta Tm (LOC_OS01G02750-cb003): -0.13 °C
- thermal shift delta Tm (LOC_OS01G10900-cb004): 0.59 °C
- thermal shift delta Tm (LOC_OS01G13800-cb001): -0.02 °C
- thermal shift delta Tm (LOC_OS01G14860-cb001): 1.14 °C
- thermal shift delta Tm (LOC_OS01G21960-cb002): 1.5 °C
- thermal shift delta Tm (LOC_OS01G48390-cb002): 0.45 °C
- thermal shift delta Tm (LOC_OS01G51400-cb002): 0.18 °C
- thermal shift delta Tm (LOC_OS01G52050-cb004): 0.51 °C

Structure (SMILES): Nc1ccc(-c2ccc3ncc4ccc(=O)n(-c5cccc(C(F)(F)F)c5)c4c3c2)cn1 [Torin 2]
- thermal shift delta Tm (LOC_OS01G01410-cb001): 1.14 °C
- thermal shift delta Tm (LOC_OS01G02750-cb003): 1.23 °C
- thermal shift delta Tm (LOC_OS01G10900-cb004): -0.05 °C
- thermal shift delta Tm (LOC_OS01G13800-cb001): -0.87 °C
- thermal shift delta Tm (LOC_OS01G14860-cb001): 2.07 °C
- thermal shift delta Tm (LOC_OS01G21960-cb002): 1.41 °C
- thermal shift delta Tm (LOC_OS01G39600-cb002): 0.74 °C
- thermal shift delta Tm (LOC_OS01G48390-cb002): 0.94 °C
- thermal shift delta Tm (LOC_OS01G51400-cb002): 0.41 °C
- thermal shift delta Tm (LOC_OS01G52050-cb004): 0.7 °C

Structure (SMILES): Cc1ccc(C(=O)Nc2cccc(C(F)(F)F)c2)cc1Nc1nc(-c2cccnc2)nc2c1cnn2C
- thermal shift delta Tm (LOC_OS01G01410-cb001): 1.82 °C
- thermal shift delta Tm (LOC_OS01G02750-cb003): 7.19 °C
- thermal shift delta Tm (LOC_OS01G10900-cb004): 1.25 °C
- thermal shift delta Tm (LOC_OS01G13800-cb001): 1.68 °C
- thermal shift delta Tm (LOC_OS01G14860-cb001): 1.28 °C
- thermal shift delta Tm (LOC_OS01G21960-cb002): 2.07 °C
- thermal shift delta Tm (LOC_OS01G48390-cb002): 2.62 °C
- thermal shift delta Tm (LOC_OS01G51400-cb002): 1.11 °C
- thermal shift delta Tm (LOC_OS01G52050-cb004): 2.93 °C

Structure (SMILES): Cc1ccc(-n2nc(C(C)(C)C)cc2NC(=O)Nc2ccc(OCCN3CCOCC3)c3ccccc23)cc1 [Doramapimod (BIRB 796)]
- thermal shift delta Tm (LOC_OS01G01410-cb001): 0.6 °C
- thermal shift delta Tm (LOC_OS01G02750-cb003): 0.28 °C
- thermal shift delta Tm (LOC_OS01G10900-cb004): 0.4 °C
- thermal shift delta Tm (LOC_OS01G13800-cb001): 0.47 °C
- thermal shift delta Tm (LOC_OS01G14860-cb001): 1.26 °C
- thermal shift delta Tm (LOC_OS01G21960-cb002): 0.35 °C
- thermal shift delta Tm (LOC_OS01G39600-cb002): 0.04 °C
- thermal shift delta Tm (LOC_OS01G48390-cb002): 0.73 °C
- thermal shift delta Tm (LOC_OS01G51400-cb002): 0.2 °C
- thermal shift delta Tm (LOC_OS01G52050-cb004): 1.1 °C

Structure (SMILES): COc1cc(Nc2c(C#N)cnc3cc(OCCCN4CCN(C)CC4)c(OC)cc23)c(Cl)cc1Cl [Bosutinib (SKI-606)]
- thermal shift delta Tm (LOC_OS01G01410-cb001): 0.89 °C
- thermal shift delta Tm (LOC_OS01G02750-cb003): 0.44 °C
- thermal shift delta Tm (LOC_OS01G10900-cb004): -0.3 °C
- thermal shift delta Tm (LOC_OS01G13800-cb001): 0.52 °C
- thermal shift delta Tm (LOC_OS01G14860-cb001): 0.06 °C
- thermal shift delta Tm (LOC_OS01G21960-cb002): -0.08 °C
- thermal shift delta Tm (LOC_OS01G39600-cb002): -0.04 °C
- thermal shift delta Tm (LOC_OS01G48390-cb002): 0.05 °C
- thermal shift delta Tm (LOC_OS01G51400-cb002): -0.09 °C
- thermal shift delta Tm (LOC_OS01G52050-cb004): 0.17 °C

Structure (SMILES): CO[C@H]1C[C@@H]2CC[C@@H](C)[C@@](O)(O2)C(=O)C(=O)N2CCCC[C@H]2C(=O)O[C@H]([C@H](C)C[C@@H]2CC[C@H](n3cnnn3)[C@H](OC)C2)CC(=O)[C@H](C)/C=C(\C)[C@@H](O)[C@@H](OC)C(=O)[C@H](C)C[C@H](C)/C=C/C=C/C=C/1C [Zotarolimus(ABT-578)]
- thermal shift delta Tm (LOC_OS01G01410-cb001): 0.49 °C
- thermal shift delta Tm (LOC_OS01G02750-cb003): 0.69 °C
- thermal shift delta Tm (LOC_OS01G10900-cb004): 0.11 °C
- thermal shift delta Tm (LOC_OS01G13800-cb001): -0.04 °C
- thermal shift delta Tm (LOC_OS01G14860-cb001): 0.22 °C
- thermal shift delta Tm (LOC_OS01G21960-cb002): 1.09 °C
- thermal shift delta Tm (LOC_OS01G48390-cb002): 1.07 °C
- thermal shift delta Tm (LOC_OS01G51400-cb002): 0.06 °C
- thermal shift delta Tm (LOC_OS01G52050-cb004): 1 °C

Structure (SMILES): Cc1ccc(F)c(NC(=O)Nc2ccc(-c3cccc4[nH]nc(N)c34)cc2)c1 [Linifanib (ABT-869)]
- thermal shift delta Tm (LOC_OS01G01410-cb001): 3 °C
- thermal shift delta Tm (LOC_OS01G02750-cb003): 3.87 °C
- thermal shift delta Tm (LOC_OS01G10900-cb004): 1.34 °C
- thermal shift delta Tm (LOC_OS01G13800-cb001): 0.36 °C
- thermal shift delta Tm (LOC_OS01G14860-cb001): 2.29 °C
- thermal shift delta Tm (LOC_OS01G21960-cb002): 1.08 °C
- thermal shift delta Tm (LOC_OS01G39600-cb002): 2.02 °C
- thermal shift delta Tm (LOC_OS01G48390-cb002): 4.44 °C
- thermal shift delta Tm (LOC_OS01G51400-cb002): 0.54 °C
- thermal shift delta Tm (LOC_OS01G52050-cb004): 6.66 °C

Structure (SMILES): CN1CCCN(C(=O)c2cccc(-c3ccc(/C=C4/C(=O)Nc5ccc(Cl)cc54)o3)c2)CC1
- thermal shift delta Tm (LOC_OS01G01410-cb001): 2.05 °C
- thermal shift delta Tm (LOC_OS01G02750-cb003): 1.47 °C
- thermal shift delta Tm (LOC_OS01G10900-cb004): 2.9 °C
- thermal shift delta Tm (LOC_OS01G13800-cb001): 0.13 °C
- thermal shift delta Tm (LOC_OS01G14860-cb001): 4.25 °C
- thermal shift delta Tm (LOC_OS01G21960-cb002): 1.58 °C
- thermal shift delta Tm (LOC_OS01G48390-cb002): 1.96 °C
- thermal shift delta Tm (LOC_OS01G51400-cb002): 0.12 °C
- thermal shift delta Tm (LOC_OS01G52050-cb004): 0.58 °C

Structure (SMILES): O=c1ccc2ccc(O)c(O)c2o1 [Daphnetin]
- thermal shift delta Tm (LOC_OS01G01410-cb001): 0.85 °C
- thermal shift delta Tm (LOC_OS01G10900-cb004): 0.22 °C
- thermal shift delta Tm (LOC_OS01G13800-cb001): 0.62 °C
- thermal shift delta Tm (LOC_OS01G14860-cb001): 0.62 °C
- thermal shift delta Tm (LOC_OS01G21960-cb002): 1.18 °C
- thermal shift delta Tm (LOC_OS01G39600-cb002): -0.43 °C
- thermal shift delta Tm (LOC_OS01G48390-cb002): 0.92 °C
- thermal shift delta Tm (LOC_OS01G51400-cb002): 0.41 °C
- thermal shift delta Tm (LOC_OS01G52050-cb004): 0.08 °C
